# Assay outcomes: PubChem, Broad Institute
# Hits are enriched below; roughly 2.4% of the tested compounds scored in any of these assays.
# NFkB SMM = binds human NF-kappa-B p105 on microarray. P19838. Small molecule microarray, anti-His fluorescence binding. calls only. 1.3% of 17,000 active;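 active = spot fluorescence over background significantly raised, with a chance value under 7% in all four replicate spots of the compound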;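 note: probe protein is his-tagged human p50 processed subunit at 1 µg/ml; raw spot fluorescence signals with no normalization applied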
# Target sequence (P19838 1-433 limits assumed): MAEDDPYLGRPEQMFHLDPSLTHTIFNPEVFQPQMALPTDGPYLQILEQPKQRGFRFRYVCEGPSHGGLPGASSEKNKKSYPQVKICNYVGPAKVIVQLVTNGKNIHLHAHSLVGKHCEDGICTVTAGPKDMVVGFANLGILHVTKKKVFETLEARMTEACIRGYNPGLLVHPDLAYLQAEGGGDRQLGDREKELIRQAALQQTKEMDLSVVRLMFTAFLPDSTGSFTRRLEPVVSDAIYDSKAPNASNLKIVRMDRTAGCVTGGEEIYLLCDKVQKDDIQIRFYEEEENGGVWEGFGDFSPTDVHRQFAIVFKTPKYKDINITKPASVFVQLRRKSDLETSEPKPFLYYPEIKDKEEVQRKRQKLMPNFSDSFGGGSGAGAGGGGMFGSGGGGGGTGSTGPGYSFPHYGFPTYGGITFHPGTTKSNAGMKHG
# c-Myc SMM = binders of human c-Myc | P01106 | small molecule microarray, His-c-Myc binding, anti-His fluorescence | calls only | 1.5% of 17,000 active;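 active = spot fluorescence over background with P-value below 7% in all four replicate spots, showing protein binding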;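 note: score is binary with 100 for all four spots passing and 0 otherwise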
# p53 mut binder = binds human mutant p53 on microarray. small molecule microarray binding, anti-GST fluorescence. calls only. 0.4% of 17,000 active. AID 624136;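 active = compounds whose four printed spots each glow above background more than chance allows, each with a p-value under 7%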
# STAT3 binder = binders of human STAT3; P40763; Small molecule microarray, His-STAT3 binding, anti-His fluorescence; calls only; 0.2% of 17,000 active; AID 624138;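 active = compounds whose four printed spots each show fluorescence over background unusually high for their array block, chance value under 7%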
# The depositor's hits bear a star; i = inactive; + = active, no number.
SMILES,NFkB SMM,c-Myc SMM,p53 mut binder,STAT3 binder
CC(Oc1ccc(C(=O)Nc2ccc(Cl)cc2)cc1)C(=O)Nc1cc(Cl)ccc1Cl (stereo not given),i,i,i,i
CCCN(C)C[C@H]1OCCCC[C@H](C)Oc2ccc(NS(=O)(=O)c3ccc(OC)cc3)cc2C(=O)N([C@H](C)CO)C[C@H]1C,i,i,+,i
COc1cc(-c2nc3sc4c(c3c(=O)[nH]2)CCCC4)cc(Br)c1OCC(=O)O,+,+,i,i
C[C@H]1CCCCO[C@@H](CN(C)C(=O)C2CCCCC2)[C@@H](C)CN([C@@H](C)CO)C(=O)c2cc(NC(=O)c3ccncc3)ccc2O1,i,i,i,i
N#Cc1ccc(-c2cccs2)nc1SCC(=O)Nc1sc2c(c1C#N)CCCC2,i,+,i,i
COc1ccc(NC(=O)c2ccc(OC(C)C(=O)O)cc2)cc1Cl (stereo not given),+,i,i,i
COC(=O)c1cc(Br)ccc1NC(=O)COc1ccc(C(C)(C)C)cc1,i,+,i,i
C[C@@H]1CN([C@@H](C)CO)C(=O)c2cc(NS(C)(=O)=O)ccc2O[C@@H](C)CCCCO[C@@H]1CN(C)C(=O)Nc1ccc(C(F)(F)F)cc1,i,i,i,+
C[C@@H]1CN([C@@H](C)CO)C(=O)c2cc(NC(=O)c3ccncc3)ccc2O[C@@H](C)CCCCO[C@@H]1CN(C)C(=O)CCC(F)(F)F,+,i,i,i
C[C@@H]1CN([C@@H](C)CO)C(=O)c2cc(NC(=O)Nc3ccc(F)cc3)ccc2O[C@@H](C)CCCCO[C@H]1CN(C)C(=O)c1ccccc1,i,i,i,i
C=CCOC(=O)[C@H]1[C@@H]2C(=O)O[C@@H](c3ccccc3)[C@@H](c3ccccc3)N2[C@@H](c2ccc(OCCOC(=O)[C@H]3C[C@H]4C(=O)N5CCC[C@H]5C(=O)N4[C@H]3c3ccc(O)cc3)cc2)[C@]12C(=O)Nc1ccccc12,+,i,i,i
CC(C)NC(=O)Nc1cccc2c1O[C@@H](CN(C)Cc1ccc(Oc3ccccc3)cc1)[C@@H](C)CN([C@@H](C)CO)C2=O,i,i,i,i
CNC[C@@H]1OCCCC[C@@H](C)Oc2ccc(NC(=O)Nc3cccc4ccccc34)cc2C(=O)N([C@@H](C)CO)C[C@H]1C,i,i,i,i
NC(=O)NCC#Cc1ccc2c(c1)[C@]1(C(=O)N2)[C@H](C(=O)N2CCCCCCC2)[C@H]2C(=O)O[C@H](c3ccccc3)[C@H](c3ccccc3)N2[C@@H]1c1ccc(O)cc1,i,+,+,i
C/C=C/C/C=C/CCC(=O)[C@H]1O[C@H]1C(N)=O,+,i,i,i
C[C@H](CO)N1C[C@H](C)[C@@H](CN(C)C(=O)Nc2ccc(C(F)(F)F)cc2)Oc2c(NC(=O)NC3CCCCC3)cccc2C1=O,+,+,i,i
COc1ccc(OC)c(NC(=O)CSc2nnnn2C)c1,i,i,i,i
CCOc1cc(C(=O)O)cc(I)c1OCC(=O)O,+,+,i,i
CC(C)NC(=O)N(C)C[C@@H]1OCCCC[C@H](C)Oc2ccc(NC(=O)Nc3ccc(C(F)(F)F)cc3)cc2C(=O)N([C@H](C)CO)C[C@@H]1C,+,+,i,i
C=CCOC(=O)[C@@H]1[C@H]2C(=O)O[C@H](c3ccccc3)[C@H](c3ccccc3)N2[C@H](c2ccc(OCCOC(=O)[C@@H]3C[C@@H]4C(=O)N[C@@H](Cc5ccccc5)C(=O)N4[C@@H]3c3cccc(OCCO)c3)cc2)[C@@]12C(=O)Nc1ccc(I)cc12,+,i,i,i
CC(=O)Nc1cccc(NC(=O)c2cc(-c3ccccn3)nc3ccc(Cl)cc23)c1,i,i,i,i
C[C@H](CO)N1C[C@H](C)[C@@H](CN(C)S(=O)(=O)c2ccc(F)cc2)OCCCC[C@H](C)Oc2ccc(NC(=O)Nc3ccc(C(F)(F)F)cc3)cc2C1=O,+,i,i,i
C[C@H]1CN([C@@H](C)CO)C(=O)c2cc(NC(=O)Nc3ccc(F)cc3)ccc2O[C@H]1CN(C)C(=O)Nc1ccc(F)cc1,i,i,i,i
C=CC1(C)C=C2CCC3C(C)(C)C(O[C@@H]4O[C@@H](CO)[C@H](O)[C@H]4O)CCC3(C)C2CC1O[C@@H]1O[C@H](C)[C@H](O)[C@H](O)[C@H]1O (stereo not given in full),+,i,i,i
C[C@@H]1CN([C@H](C)CO)C(=O)c2cccc(NC(=O)c3nc4ccccc4s3)c2O[C@@H]1CN(C)C(=O)NC1CCCCC1,i,i,i,i
SMILES,NFkB SMM,c-Myc SMM,p53 mut binder,STAT3 binder
CC(=O)NC(Cc1c[nH]c2cc(Cl)ccc12)C(=O)O (stereo not given),i,i,i,i
C[C@H]1CN([C@@H](C)CO)C(=O)Cc2cc(NC(=O)CCN3CCOCC3)ccc2O[C@H]1CN(C)C,i,i,i,i
C[C@@H]1CN([C@@H](C)CO)C(=O)c2cccc(NC(=O)C3CCOCC3)c2O[C@@H]1CN(C)C,i,i,i,i
C[C@@H]1O[C@@H](O[C@H]2[C@H](O[C@H]3CC[C@@]4(C)C(CC[C@]5(C)C4CC=C4C6CC(C)(C)CC[C@]6(C(=O)O[C@@H]6O[C@H](CO[C@@H]7O[C@H](CO)[C@@H](O[C@@H]8O[C@@H](C)[C@H](O)[C@@H](O)[C@H]8O)[C@H](O)[C@H]7O)[C@@H](O)[C@H](O)[C@H]6O)CC[C@]45C)C3(C)C)OC[C@H](O)[C@@H]2O)[C@H](O)[C@H](O)[C@H]1O (stereo not given in full),i,i,i,i
O=C(Nc1ccccc1)C1=C[C@H](c2ccc(C(F)(F)F)cc2)C[C@H](OCCCCO)O1,i,i,i,i
C[C@@H]1CCCCO[C@H](CN(C)C(=O)c2ccccc2)[C@@H](C)CN([C@H](C)CO)C(=O)c2cc(NC(=O)Nc3ccc4c(c3)OCO4)ccc2O1,i,i,i,i
C[C@@H]1CN([C@@H](C)CO)C(=O)c2cc(NC(=O)Nc3ccc4c(c3)OCO4)ccc2O[C@@H]1CN(C)CC1CCCCC1,i,i,i,i
C[C@@H]1CCCCO[C@@H](CN(C)Cc2ccc(C(F)(F)F)cc2)[C@@H](C)CN([C@H](C)CO)C(=O)c2cc(NC(=O)C3CCCCC3)ccc2O1,i,i,i,i
Cc1noc(C)c1NC(=O)Nc1ccc2c(c1)C(=O)N([C@@H](C)CO)C[C@H](C)[C@@H](CN(C)C(=O)C1CCCCC1)OCCCC[C@H](C)O2,i,+,i,i
C[C@@H]1CCCCO[C@H](CN(C)C(=O)C2CCCCC2)[C@@H](C)CN([C@@H](C)CO)C(=O)c2cc(NC(=O)c3ccncc3)ccc2O1,+,i,i,i
C[C@@H]1CN([C@H](C)CO)C(=O)c2cc(NC(=O)Cc3ccccc3)ccc2O[C@H]1CN(C)CC1CC1,i,i,i,i
C[C@H]1CCCCO[C@@H](CN(C)C(=O)C2CCCCC2)[C@@H](C)CN([C@@H](C)CO)C(=O)c2cc(NC(=O)Nc3ccccc3)ccc2O1,+,+,i,i
C[C@H]1CCCCO[C@@H](CN(C)C(=O)Nc2ccccc2)[C@@H](C)CN([C@@H](C)CO)C(=O)c2cc(NC(=O)C3CCCCC3)ccc2O1,i,+,i,i
C=CCNC(=O)[C@H]1[C@@H]2C(=O)O[C@@H](c3ccccc3)[C@@H](c3ccccc3)N2[C@@H](c2ccccc2OCCO)[C@]12C(=O)Nc1ccc(C#CCNC(N)=O)cc12,i,i,i,i
